Compound activity (PubChem BioAssay)
The list is not random: actives were taken first. Their share in the collection is about 3%.
LmPK inh = qHTS Assay for Inhibitors of Leishmania Mexicana Pyruvate Kinase (LmPK) | Q27686 | purified LmPK, Kinase-Glo ATP luminescence, 1 h | Potency, µM (highest dose often 57.5 µM), inactives show top-dose activity change, negative = inhibition, hits mostly inhibitors | actives 0.37% (n = 290,000) | AID 1721, 2009
Target sequence (Q27686 whole entry, looked up): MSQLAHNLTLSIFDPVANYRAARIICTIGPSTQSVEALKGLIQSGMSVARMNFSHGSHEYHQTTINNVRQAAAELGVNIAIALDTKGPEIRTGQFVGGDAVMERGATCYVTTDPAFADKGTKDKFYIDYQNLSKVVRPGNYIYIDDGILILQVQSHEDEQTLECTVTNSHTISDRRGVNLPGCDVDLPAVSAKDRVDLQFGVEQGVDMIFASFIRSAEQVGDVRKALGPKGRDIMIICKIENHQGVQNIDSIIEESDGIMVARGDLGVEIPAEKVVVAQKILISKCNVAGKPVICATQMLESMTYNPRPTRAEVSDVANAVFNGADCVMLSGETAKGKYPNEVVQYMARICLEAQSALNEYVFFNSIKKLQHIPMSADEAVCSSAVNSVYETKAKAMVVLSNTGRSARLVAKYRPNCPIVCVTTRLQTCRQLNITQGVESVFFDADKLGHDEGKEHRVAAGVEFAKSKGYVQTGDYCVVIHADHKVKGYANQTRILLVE
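Kinase-Glo luminescence read after 1 h RT reaction of 0.1 nM LmPK with 0.5 mM PEP and 0.1 mM ADP. Activity scaled between uninhibited and enzyme-free controls.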
Sm TGR inh = qHTS Assay for the Inhibitors of Schistosoma Mansoni Peroxiredoxins. Schistosoma mansoni thioredoxin glutathione reductase (TGR), Q962Y6. purified TGR, DTNB reduction, TNB absorbance 405 nm. Potency, µM (doses to about 114 µM), for inactives: top-dose activity change, negative = inhibition, most hits filed as inhibitors. actives 3% (n = 360,000); further: nearly all actives have a fitted effect of over 60% in size
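TGR 20 nM + NADPH 100 uM (dispensed conc.), cpd preinc 15 min RT; start with NADPH (500 uM addition) then DTNB (15 mM addition). Kinetic TNB absorbance, 405 nm filter. Four-parameter Hill fit across titration.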
Tb PYK inh = qHTS of Trypanosoma Brucei Inhibitors; pyruvate kinase (Trypanosoma brucei), Q57TT1; TbPYK enzyme, Kinase-Glo Plus ATP luminescence, 45 min; Potency, µM (series often up to 76.8 µM), for the others: at the top dose activity, negative = inhibition, hits mostly inhibitors; actives 0.12% (n = 410,000); AID 624173, 2012; further: nearly all actives have a fitted effect of over 50% in size
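Assay buffer: 50 mM TEA pH 7.2, 100 mM KCl, 10 mM MgCl2, 0.05% BSA, 0.01% Tween-20. Pyruvate kinase from T. brucei plus substrate met compound, then ADP (130 uM final). Luminescence was read post 45 min RT.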
RE007 growth inh = qHTS Assay for Inhibitors of the HIV-1 protein Vpr. S. pombe RE007 Vpr strain, BacTiter-Glo ATP luminescence, 24 h. Potency, µM (titrated, usually from 92.2 µM), for the others: at the top dose activity change, negative = less growth, usual class: inhibitors. actives 0.21% (n = 360,000). AID 651644, 2012; active means well fitted falling curve with a large enough effect; inconclusive means small, poorly fitted or top-dose-only effect; inactive means no such curve, though single readings can be large or run the other way; further: nearly all actives have a fitted effect of over 50% in size
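Fission yeast RE007 carrying one integrated HIV-1 vpr copy, seeded at OD 0.01 in PMG+AL medium with 23 nL pinned compound. Grown 24 h at 30 degrees; viability read by BacTiter-Glo luminescence after 5 min.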
Starred values were filed as active, the others as inactive; ? = inconclusive; / = not tested or not shown; [ ] = dose if it differs, or a comment. Unless noted, the call rests on the fitted dose curve; in most records, active means well fitted curve in the direction sought with a large enough effect; inconclusive means small, poorly fitted or top-dose-only effect, or another doubt; inactive means no such curve, though single readings can be large; an effect the other way counts as inactive or inconclusive. On the % scale 0 is the no-effect control and ±100 the full control effect; potency means the concentration at half of the fitted maximal effect.

SMILES | LmPK inh | Sm TGR inh | Tb PYK inh | RE007 growth inh
O=[N+]([O-])c1ccccc1S(=O)(=O)N1CCN(Cc2cc3c(cc2O)OCO3)CC1 | 3% | 0.56µM* | -13% | -15%
C#Cc1ccc(CN2CCC(Oc3cc(C(=O)NC4CC4)ccc3OC)CC2)cc1 | -2% | -1% | -2% | 5%
O=C1/C(=C\c2ccco2)SC(=S)N1c1ccccc1 | 4% | ? | 4% | -11%
CC(=O)OCCNc1cc(SC(C)C)c2nonc2c1[N+](=O)[O-] | 10% | -23% | 7% | 1%
CCOc1ccccc1N/C(=C(/C(Cl)=C(Cl)Cl)[N+](=O)[O-])n1cncn1 | 3% | 6.3µM* | 3% | -2%
CCC(Oc1ccccc1)C(=O)Nc1cc(-c2ccccc2F)nn1-c1ccccc1 (configuration not stated) | / | -12% | 6% | /
O=C(O)[C@@H]1Cc2ccccc2N1 | 0% | 56µM* | -6% | 9%
COC(=O)c1cn[nH]c1NC(=S)Nc1ccccc1C | -2% | 45µM* | -15% | 7%
Cc1ccc(-c2nc(S(=O)(=O)c3ccc(C)cc3)c(N3CCOCC3)o2)cc1 | -1% | 3.5µM* | 28% | 4%
Cc1csc(=O)n1CCC(=O)OCC(=O)NNC(=O)c1ccc(Cl)cc1 | / | 35µM* | -13% | 0%
CC(C)Cn1c(Cc2ccccc2)n[nH]c1=S | 11µM* | 9% | ? | 3%
CC1CCCCN1C(=O)CSc1nc2ccccc2nc1Cc1ccccc1 (configuration not stated) | / | -2% | 0% | /
Cc1oc(-c2ccc(Cl)cc2)nc1CS(=O)CC(=O)NC1CC1 (configuration not stated) | 1% | 16µM* | 0% | 1%
COc1ccc(NC(=O)CSc2nc(-c3ccco3)cc(C(F)(F)F)n2)cc1 | / | 3% | 1% | /
C=CCOC(=O)C(=O)/C=C/c1ccc2c(c1)Cc1ccccc1-2 | -2% | -14% | -3% | -6%
Cc1ccccc1S(=O)(=O)Cc1ccc(C(=O)O)o1 | 15% | -31% | 0% | 8%
Cc1cccc(NC(=O)c2c(N)sc3c2CCC(C)C3)c1 (configuration not stated) | / | -24% | -28% | /
NS(=O)(=O)c1cccc(NC(=O)COC(=O)/C=C/c2nc3ccccc3s2)c1 | / | / | -12% | 4%
NC(=O)c1ccsc1NC(=O)CCS(=O)(=O)c1ccc(Cl)cc1 | / | 3.2µM* | 1% | 6%
CCOc1ccc2nc(C)cc(Nc3ccccc3OCC)c2c1 | / | 2% | 1% | /
CCC(=O)c1ccc2c(c1)N(CCCN1CCN(CCO)CC1)c1ccccc1S2 | / | / | 2% | /
CCCNC(=O)C1Cc2cc(S(=O)(=O)N3CCCCCC3)ccc2N1C(C)=O (configuration not stated) | / | 3% | 1% | /
Cc1cccc(N(C(=O)C(F)(F)F)C(C(=O)NC2CCCCC2)c2cccs2)c1 (configuration not stated) | -2% | 7% | 0% | 7%
N#CC(C#N)=Cc1ccc(OC(=O)c2ccccn2)cc1 | -4% | 8.9µM* | -3% | 4%
O=C1CS/C(=N\N=C\c2ccco2)N1c1ccccc1 | 14% | 14µM* | 0% | -15%
SMILES | LmPK inh | Sm TGR inh | Tb PYK inh | RE007 growth inh
CCOc1ccc(N2CC(=O)N(c3ccc(OCC)cc3)CC2=O)cc1 | -1% | -14% | -2% | -11%
C#CCNC(=O)C1=C[C@H](c2ccc(Br)cc2)C[C@H](OCCCCO)O1 | 5% | 16µM* | 0% | -4%
Cc1oc(-c2ccc(Cl)cc2)nc1CS(=O)CC(=O)NC(C)c1ccccc1 (configuration not stated) | -4% | 8.9µM* | 5% | -1%
CCn1c2ccccc2c2cc(N)ccc21 | -11% | 4% | -19% | -24%
CCOC(=O)/C=C/C(=O)OCC(=O)N1CCN(C(=O)c2ccco2)CC1 | -1% | 32µM* | -1% | -5%
Cc1ccc(C(=O)c2oc3ccccc3c2NC(=O)COc2ccccc2Cl)cc1 | / | 0% | -5% | /
CC[N+](CC)(CC)CCCCOc1ccc2c(c1)C(=O)c1cc(OCCCC[N+](CC)(CC)CC)ccc1-2 | -3% | 20µM* | -10% | -27%
Cc1ccc2c(c1Cl)NC(C(=O)O)C1CC(Sc3ccccc3[N+](=O)[O-])C(Cl)C21 (configuration not stated) | -9% | ? | -17% | 13%
CC1(C)CC(=O)C(CS(=O)(=O)c2ccccc2)=C(Cl)C1 | -3% | 7.1µM* | -16% | 7%
COC(=O)C1Cc2c([nH]c3ccccc23)C2(CCN(Cc3ccccc3)CC2)N1 (configuration not stated) | 1% | -9% | ? | 4%
O=c1c2ccccc2sn1-c1ccc(S(=O)(=O)N2CCCCC2)cc1 | / | / | ? | 1%
C/C=C1/C[N+]2(C)CCC34C(=C(C=O)[C@H]1C[C@@H]32)Nc1ccccc14 (some centres not stated) | / | 28µM* | -8% | -5%[18.4 µM]
Cc1[nH]c(=O)[nH]c(=O)c1NC(=O)c1ccccc1[N+](=O)[O-] | / | / | -1% | -2%
N/C(=N\OC(=O)/C=C/c1ccccc1)c1ccccn1 | 13µM* | / | -27% | -23%
Cc1nn(-c2ccccc2)c2nc(C(Cl)(Cl)Cl)[nH]c(=O)c12 | 9% | 13µM* | -5% | 18%
O=C(NCc1ccco1)/C(=C/c1ccco1)NC(=O)c1ccc(Br)o1 | 4% | 40µM* | 4% | -6%
Cc1ccc(-c2nc3cnccn3c2Nc2ccccc2)o1 | 6% | ? | -13% | 15%
Cc1ccccc1S(=O)(=O)Cc1ccc(C(=O)N(C)C2CCCCC2)o1 | -2% | 25µM* | -14% | 10%
COC(=O)CSc1nc2sc3c(c2c(=O)n1-c1ccccc1)CCN(C)C3 | 2% | 35µM* | -4% | -4%
O=C(Nc1ccccc1N1CCOCC1)c1cccc2ccccc12 | / | / | -10% | -24%
O=S(=O)(c1ccc(F)cc1)c1nc(-c2ccco2)oc1Nc1ccccc1 | -1% | 4% | 7% | -14%
COc1ccc2c(c1)sc1ncc(C(=O)NCc3cccc(Cl)c3)c(=O)n12 | / | 1% | -3% | /
c1ccc(-c2cn3c4c(sc3n2)CCCC4)cc1 | 14µM* | 6% | -8% | 25µM*
CN1CCN(C(=O)C2=C[C@@H](c3ccc(C(F)(F)F)cc3)C[C@@H](OCCCCO)O2)CC1 | 2% | 45µM* | 0% | 3%
CCN(CC)c1ccc(/C=N/Nc2cccc(C)c2)c(O)c1 | 4% | 10µM* | 1% | 7%
Cc1ccc(C(c2sc3nc(-c4ccco4)nn3c2O)N2CCN(Cc3ccccc3)CC2)cc1 (configuration not stated) | / | 1% | 2% | /
